# HT1080 IDH1KD tx: toxicity to HT-1080 IDH1 knockdown cells (counter line); Potency, µM (top dose mostly 46.1 µM), inactives show top-dose activity, negative = toxicity, hits mostly cytotoxic; HT-1080 IDH1 knockdown viability, ATP luminescence, 48 h; 360,000 compounds, 2% hits;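 also: 0% = DMSO wells and -100% = cell-free medium wells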
#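 After a 2 h attachment period, IDH1KD HT-1080 cells took pin-transferred compound for 48 h at 37 °C; ATP-based luminescence after 10 min room-temperature reagent incubation reported viability.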
# KB-V1 MDR tox: kills drug-selected multidrug resistant KB-V1 cells. KB-V1 MDR cells viability, CellTiter-Glo, 72 h. Potency, µM (highest dose often 46.1 µM), most hits filed as cytotoxic. 400,000 compounds, 3.4% hits; also: % is scaled to controls: 0 for no effect and ±100 for the full control effect; nearly all actives have a fitted effect of over 60% in size
#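 Compound-treated KB-V1 multidrug-resistant cells, 72 h, 37 degrees C; viability by CellTiter-Glo. Fitted qHTS curves give the values.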
# KB-3-1 cytotox: KB-3-1 parental cell cytotoxicity | KB-3-1 viability, CellTiter-Glo ATP luminescence, 72 h | Potency, µM (highest dose often 46.1 µM), hits mostly cytotoxic | 400,000 compounds, 1.4% hits | AID 1347075; also: % is scaled to controls: 0 for no effect and ±100 for the full control effect; nearly all actives have a fitted effect of over 60% in size
#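 Parental KB-3-1 adenocarcinoma cells in phenol-red-free DMEM with 10% FBS were pin-treated with compounds at several concentrations, incubated 72 h at 37 °C, and viability read by CellTiter-Glo luminescence; concentration-effect curves were fitted after normalization.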
# HT1080-NT tox: kills 2HG-producing HT-1080-NT fibrosarcoma cells | 360,000 compounds, 1.6% hits | HT-1080-NT fibrosarcoma viability, CellTiter-Glo ATP luminescence, 48 h | AID 686970 | Potency, µM (doses to about 46.1 µM), without a hit: top-dose activity, negative = less viability, usual class: cytotoxic;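 also: NT is the 2HG producing partner of a matched IDH1 knockdown line; 0% = DMSO-treated cells and -100% = media-only wells without cells; nearly all actives have a fitted effect of over 55% in size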
#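 Toxicity toward the 2HG-producing NT line was scored as %Activity, normalised to DMSO and no-cell wells, from CellTiter-Glo luminescence after 48 hours' treatment.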
# ATXN2 expr inh: ATXN2 expression inhibition; HEK-293 ATXN2-luciferase reporter, luminescence, 24 h; Potency, µM (series often up to 57 µM), for inactives: top-dose activity change, negative = inhibition, most hits filed as inhibitors; 360,000 compounds, 0.72% hits; AID 1745845; also: % is scaled to controls: 0 for no effect and ±100 for the full control effect; nearly all actives have a fitted effect of over 55% in size
#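 qHTS (up to 57 uM final) was run with 24 h compound exposure of reporter cells at 37 °C. Each well was multiplexed: SteadyGlo luminescence measured ATXN2-luciferase expression after a fluorogenic Gly-Phe-AFC viability readout (25 uM final).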
# S2 tox: cell viability loss in ATXN counter-screen; S2 cells (HEK-293 line with an ATXN2-luciferase reporter) viability, CellTiter-Fluor protease fluorescence, 24 h; Potency, µM (top dose mostly 56.7 µM), hits mostly cytotoxic; 400,000 compounds, 0.49% hits; AID 651635; also: nearly all actives have a fitted effect of over 40% in size
# * marks the source's active call; other numbers are inactive results; i = inactive; ? = inconclusive; / = no result given; [ ] = another dose, or the depositor's remark. This is a sample that favours compounds with a hit; in the whole collection about 6.2% have one here. Calls follow the shape of the dose curve; as a rule, active = well fitted curve in the direction sought with a large enough effect; inconclusive = small, poorly fitted or top-dose-only effect, or another doubt; inactive = no such curve, though single readings can be large; an effect the other way counts as inactive or inconclusive. Potency is read from the fitted curve at half-maximal effect.
SMILES,HT1080 IDH1KD tx,KB-V1 MDR tox,KB-3-1 cytotox,HT1080-NT tox,ATXN2 expr inh,S2 tox
O=C1CCCC2=C1C(c1[nH]ncc1Cl)N=C(Nc1nc3ccccc3o1)N2 (centres undefined),/,/,/,/,38%,/
CCCCCCN1C2=NCCN2c2ccccc21,-8%,?,i,-8%,-24%,i
CCCN(CCC)C(=O)CSc1nc2ccccc2c(=O)n1C1CCCC1,?,7.3µM*,i,-2%,-7%,i
COc1ccc(Cl)cc1NC(=O)c1cc2ccc3ccc(C)[nH]c3c2n1,/,?,i,/,0%,i
C/C(=N\NC(=O)C1(C)CC1(Br)Br)c1cccc(NC(=O)c2ccc(C)o2)c1 (centres undefined),-2%,?,i,-3%,?,/
CCc1ccc(NS(=O)(=O)c2ccc3c(c2)oc(=O)n3C)cc1,-12%,i,i,-10%,-16%,i
Cc1nn(-c2ccccc2)c(N)c1N=Nc1ccccc1,?,?,?,?,163%,?
COc1ccc(C2CC(c3ccc4ccccc4c3)=NN2C(=O)CN2CCC(C(N)=O)CC2)cc1 (centres undefined),?,i,?,?,10%,i
Cc1ccc(-c2nn3c(C)nnc3c3ccccc23)cc1S(=O)(=O)NCc1ccco1,-5%,15µM*,i,-1%,28%,?
CC(=O)c1cccc(Nc2cc(C)nc3ccc(C)cc23)c1,?,?,?,18µM*,-19%,i
O=C(Cn1cnc2c(cnn2-c2ccc(F)cc2)c1=O)N1CCCc2ccccc21,-11%,2.9µM*,?,-1%,1%,i
COc1ccccc1NS(=O)(=O)c1cccc(NC(=O)Nc2ccc(Cl)cc2)c1,18µM*,?,?,?,?,?
Cc1cc(C)c2sc(N(CCCN(C)C)C(=O)c3ccc(Br)s3)nc2c1,?,i,i,23µM*,8.9µM*,11µM*
CSc1ccc(Cn2c(C)c(C(=O)NCc3ccc(F)cc3)sc2=O)cc1,-20%,?,?,-16%,-34%,i
COc1ccc(C(=O)c2cc([N+](=O)[O-])ccc2N2CCCC2)cc1,3.3µM*,?,?,3.3µM*,-27%,?
COc1cc(/C=C2\CC/C(=C\c3cc(OC)c(OC)c(OC)c3)C2=O)cc(OC)c1OC,-3%,i,i,-4%,-33%,i
COc1cccc(-c2cnc3c(NC(C)=O)cc(-c4ccccc4OC)cn23)c1,?,i,i,?,-37%,?
COc1ccc(N2C(=O)CSC23C(=O)N(Cc2ccccc2F)c2ccccc23)cc1Cl (centres undefined),/,18µM*,?,/,?,?
O=C(CCc1ccccc1)NCC(c1ccco1)N1CCc2ccccc21 (centres undefined),5.2µM*,7.3µM*,3.7µM*,6.5µM*,-10%,i
CC1CCc2sc3ncnc(N4CCOCC4)c3c2C1 (centres undefined),-20%,i,i,-23%,5%,i
CC(=O)c1cccc(-c2ccnc3c2CC(C(=O)NCc2ccc(F)c(F)c2)O3)c1 (centres undefined),?,?,5.2µM*,?,-12%,?
COc1ccc(N2CCN(C(=O)c3cc4c(s3)CCCCC4)CC2)cc1,-7%,i,i,12%[9.24 µM],-2%,i
COc1ccc(NC(=O)N2CCN(S(=O)(=O)c3ccc4c(ccn4C)c3)CC2)c(OC)c1,/,?,i,/,-23%,i
CCOC(=O)c1cccc(Nc2c3c(nc4ccccc24)CCC3)c1,/,?,i,/,?,?
CCNC(=O)COC(=O)c1cc(=O)[nH]c2ccccc12,-12%,i,i,10%,2%,i
SMILES,HT1080 IDH1KD tx,KB-V1 MDR tox,KB-3-1 cytotox,HT1080-NT tox,ATXN2 expr inh,S2 tox
CCNc1ccc(/C=C/c2ccnc3ccccc23)cc1,/,i,?,/,/,/
CC(=O)/C(=N/Nc1ccccc1)N1CCOCC1,-16%,i,i,5µM*,-20%,i
CCc1ccc(OCC(=O)Nc2ccncc2)c(Br)c1,?,9.2µM*,?,?,2%,?
Cc1cccc(Nc2nnc(SCC(=O)Nc3ccccc3[N+](=O)[O-])s2)c1C,-25%,?,i,-17%,8%,i
COCCNC(=O)c1nn(-c2ccc(C)cc2)c(=O)c2c1c1ccccc1n2C,/,i,i,/,-7%,i
O=C1CCCC2=C1C1(CCS(=O)(=O)C1)N=C(Nc1nc3ccccc3o1)N2 (centres undefined),/,i,i,/,/,/
COc1ccc(C)cc1NC(=O)Cn1c(=O)ccc2cc(S(=O)(=O)N3CCCC3)ccc21,/,i,i,/,10%,i
CCOc1ccc(NC(=O)CN(C)C(=O)c2ccccc2OCc2cccc(C)c2)cc1OCC,?,2.9µM*,i,-12%,-2%,i
COc1cc(Cl)c(C)cc1Nc1c2c(nc3ccccc13)CCC2,/,i,4.1µM*,/,?,14µM*
CCOc1ccc(CCN2C(=S)N([C@@H](CC(C)C)CN3CCC[C@@H]3CN3C(=S)NC[C@@H]3CC(C)C)C[C@@H]2Cc2ccc(O)cc2)cc1,16µM*,i,?,23µM*,?,13µM*
CN(C)CCOc1cc(-c2cn[nH]c2)ccc1NC(=O)C1COc2ccccc2O1 (centres undefined),/,/,/,/,-16%,/
CCn1c2ccccc2c2nnc(SCCCn3c(=O)[nH]c4ccccc43)nc21,17%,?,i,-1%,?,20µM*
Fc1cccc(/C=N/Nc2cc(N3CCOCC3)ncn2)c1,1%,i,i,7%,35%,/
CCCCN1C(=O)C(CC(=O)NCc2cccc3ccccc23)CC(C(=O)N2CCCCCC2)=C1C (centres undefined),-5%,9.2µM*,?,0%,-35%,?
COc1ccc2c(c1)C(C)(Cc1ccc(C(=O)c3ccccc3)cc1)C(=O)N2 (centres undefined),-28%,i,i,-22%,?,?

# From PubChem BioAssay
